Reference: PubChem BioAssay (NCI)
Compounds without any hit were thinned out: in the full panel of roughly 83,000, 20% have a hit.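 The test compound was applied at a single concentration to cells in 96-well plates for 48 hours, and percent growth was recorded.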 The source made the active and inactive calls. Rule for the calls: active = growth percent below 10; inactive = the rest.

Assays:
Experiment in all cases: NCI-60 one-dose screen, 48 h (100 = growth as untreated, 0 = no growth, -100 = all killed)
Conditions in all cases: 10 µM unless noted
T-47D breast = test system: T-47D breast
BT-549 breast = test system: BT-549 breast
MDA-MB-435 melanoma = test system: MDA-MB-435 melanoma
SW-620 colon = test system: SW-620 colon
MCF7 breast = test system: MCF7 breast
HCT-116 colon = test system: HCT-116 colon
HCC-2998 colon = test system: HCC-2998 colon
KM12 colon = test system: KM12 colon

Measured: growth

N#CCCCCCn1c2ccccc2c2c3c(c4c5ccccc5n(CCCCCC#N)c4c21)C(=O)N(O)C3=O
inactive: T-47D breast 75.7% | BT-549 breast 75% | MDA-MB-435 melanoma 91.3% | SW-620 colon 106% | MCF7 breast 72.2% | HCT-116 colon 71.3% | HCC-2998 colon 80.8% | KM12 colon 71.8%

CCC(=O)c1c(C)[nH]c(C)c1C
inactive: T-47D breast 104% | BT-549 breast 94% | MDA-MB-435 melanoma 95.1% | SW-620 colon 52.3% | MCF7 breast 61.1% | HCT-116 colon 47.2% | HCC-2998 colon 114% | KM12 colon 102%

O=C(O[C@@H]1Cc2c(O)cc(O)cc2O[C@@H]1c1cc(O)c(O)c(O)c1)c1cc(O)c2c(c1)OCO2
inactive: T-47D breast 91.3% | BT-549 breast 96.2% | MDA-MB-435 melanoma 105% | SW-620 colon 106% | MCF7 breast 100% | HCT-116 colon 86.3% | HCC-2998 colon 104% | KM12 colon 101%

CC(C)=CCC/C(C)=C/CC/C(C)=C/CSC[C@H](NC(=O)CCCCCN1CCN(C)CC1)C(=O)NC1CCCCCC1
active: SW-620 colon -22.1% | MCF7 breast 7.39% | HCT-116 colon -61%
inactive: T-47D breast 36.9% | BT-549 breast 90.5% | MDA-MB-435 melanoma 50.2% | HCC-2998 colon 19.3% | KM12 colon 66.1%

COc1cccc(-c2nn(-c3ccccc3)cc2-c2ccnc(NCCCNS(=O)(=O)c3ccc(C(F)(F)F)cc3)c2)c1
active: T-47D breast -2.76%
inactive: BT-549 breast 36.6% | MDA-MB-435 melanoma 27.1% | SW-620 colon 47.7% | MCF7 breast 16.9% | HCT-116 colon 22.9% | HCC-2998 colon 20% | KM12 colon 23.8%

COc1cc2c3c(c4c5ccccc5[nH]c4c2c(OC)c1OC)C(=O)N(O)C3=O
inactive: T-47D breast 19.5% | BT-549 breast 46.2% | MDA-MB-435 melanoma 56.1% | SW-620 colon 49% | MCF7 breast 20.4% | HCT-116 colon 16.8% | HCC-2998 colon 55.3% | KM12 colon 53.7%

C#CCn1c(C)cc(C)c(C#N)c1=O
inactive: T-47D breast 101% | BT-549 breast 98% | MDA-MB-435 melanoma 106% | SW-620 colon 104% | MCF7 breast 91.5% | HCT-116 colon 103% | HCC-2998 colon 105% | KM12 colon 101%

COc1cc2nc(Cl)nc(Nc3cccc(C(=O)/C=C/c4ccc(F)cc4)c3)c2cc1OC
inactive: T-47D breast 67.6% | BT-549 breast 61.4% | MDA-MB-435 melanoma 39.4% | MCF7 breast 23.8% | HCC-2998 colon 49.9% | KM12 colon 28.4%
active: SW-620 colon 2.24% | HCT-116 colon -41.2%

COc1ccc(-c2cc(-c3cccs3)n(N=O)c(=O)c2C#N)cc1
inactive: T-47D breast 97.4% | BT-549 breast 104% | MDA-MB-435 melanoma 125% | SW-620 colon 112% | MCF7 breast 95.8% | HCT-116 colon 105% | HCC-2998 colon 112% | KM12 colon 109%

CC(C)=CCC[C@](C)(O)[C@H]1CC[C@]2(C)[C@@H]1CC[C@@H]1[C@@]3(C)C/C(=C/c4ccc(Br)cc4)C(=O)C(C)(C)[C@@H]3CC[C@]12C
inactive: T-47D breast 64.3% | BT-549 breast 95.4% | MDA-MB-435 melanoma 95.3% | SW-620 colon 82.2% | MCF7 breast 82.2% | HCT-116 colon 66.5% | HCC-2998 colon 92% | KM12 colon 94.9%

COC(=O)[C@]12CC[C@@H](C)[C@H](C)[C@@H]1C1=CC(=O)[C@@H]3[C@@]4(C)C[C@@H](O)[C@H](O)[C@@]5(C)COC(=C45)C[C@@]3(C)[C@]1(C)CC2
active: MDA-MB-435 melanoma -11.3%
inactive: T-47D breast 51.2% | BT-549 breast 53.9% | SW-620 colon 33.3% | MCF7 breast 28.5% | HCT-116 colon 53.2% | HCC-2998 colon 69.2% | KM12 colon 34.6%

COc1cccc(-c2nn(-c3ccccc3)cc2-c2ccnc(NCCCN)c2)c1
active: MDA-MB-435 melanoma -6.82%
inactive: T-47D breast 59.1% | BT-549 breast 68.6% | SW-620 colon 43.5% | MCF7 breast 41.8% | HCT-116 colon 45.1% | HCC-2998 colon 65.6% | KM12 colon 71.9%

Cn1nc(-c2ccccc2)c2c(-c3ccccc3)onc2c1=O
inactive: T-47D breast 26.8% | BT-549 breast 47.4% | SW-620 colon 28.9% | MCF7 breast 23.6% | HCT-116 colon 42.5% | HCC-2998 colon 74.5% | KM12 colon 33.7%
active: MDA-MB-435 melanoma -1.78%

CC(=O)c1c(C)[nH]c(-c2nc3ccc(N4CCN(C)CC4)cc3[nH]2)c1-c1ccc(OCC2CCOCC2)cc1
inactive: T-47D breast 29.1% | BT-549 breast 57.1% | MDA-MB-435 melanoma 23.5% | SW-620 colon 50.6% | HCT-116 colon 19.8% | HCC-2998 colon 31.7% | KM12 colon 34.2%
active: MCF7 breast 6.13%

c1cc(N2CCCC2)c2nc(-c3[nH]ncc3Nc3ncnc4[nH]ccc34)[nH]c2c1
active: T-47D breast 0.99% | BT-549 breast -37% | MDA-MB-435 melanoma -80.8% | SW-620 colon 2.01% | MCF7 breast -23% | HCT-116 colon -9.45% | HCC-2998 colon -30.4% | KM12 colon -20.4%

N#CCCCCCn1c2ccccc2c2c3[nH]c(=O)[nH]c(=O)c3c3c4ccccc4n(CCCCCC#N)c3c21
inactive: T-47D breast 22.9% | BT-549 breast 32% | MDA-MB-435 melanoma 36.8% | SW-620 colon 61.4% | MCF7 breast 45.3% | HCT-116 colon 28.2% | HCC-2998 colon 53.8% | KM12 colon 23.8%

CC(=O)Nc1cc(F)cc(C(F)(F)F)c1Cl
inactive: T-47D breast 96.7% | BT-549 breast 95.8% | MDA-MB-435 melanoma 99.3% | SW-620 colon 95.2% | MCF7 breast 91.5% | HCT-116 colon 94.1% | HCC-2998 colon 98.4% | KM12 colon 96.3%

C=C(C)[C@@H]1CC[C@]2(c3nnc(-c4ccncc4)o3)CC[C@]3(C)[C@H](CC[C@@H]4[C@@]5(C)CCC(=O)NC(C)(C)[C@@H]5CC[C@]43C)[C@@H]12
inactive: T-47D breast 100% | BT-549 breast 89.8% | MDA-MB-435 melanoma 101% | SW-620 colon 103% | MCF7 breast 92.9% | HCT-116 colon 88.8% | HCC-2998 colon 103% | KM12 colon 98.9%

COC(c1ccccc1)(c1ccccc1)c1ccccc1
inactive: T-47D breast 87.1% | BT-549 breast 95.7% | MDA-MB-435 melanoma 108% | SW-620 colon 99.1% | MCF7 breast 115% | HCT-116 colon 104% | HCC-2998 colon 142% | KM12 colon 82.2%

C=C(C)[C@@H]1CC[C@]2(C(=O)N3CCN(C)CC3)CC[C@]3(C)[C@H](CC[C@@H]4[C@@]5(C)C/C(=C/c6ccc(C(F)(F)F)cc6)C(=O)C(C)(C)[C@@H]5CC[C@]43C)[C@@H]12
inactive: T-47D breast 79.9% | BT-549 breast 102% | MDA-MB-435 melanoma 97.2% | SW-620 colon 99.5% | MCF7 breast 87.5% | HCT-116 colon 89.8% | HCC-2998 colon 107% | KM12 colon 97%

Cc1ccc2c(c1)c(-c1nc(-c3c[nH]c4ncccc34)cs1)cn2C
inactive: T-47D breast 45.3% | BT-549 breast 104% | MDA-MB-435 melanoma 96.5% | SW-620 colon 112% | MCF7 breast 17.4% | HCT-116 colon 85.1% | HCC-2998 colon 80% | KM12 colon 57.8%

Cc1ccc(-c2nc([P+](c3ccccc3)(c3ccccc3)c3ccccc3)c(N3C[C@H]4C[C@H](C3)c3cccc(=O)n3C4)o2)cc1
inactive: T-47D breast 38.5% | BT-549 breast 56.2% | MDA-MB-435 melanoma 44.4% | SW-620 colon 85.6% | MCF7 breast 67.3% | HCT-116 colon 88.2% | HCC-2998 colon 71.3% | KM12 colon 43.6%

CCc1nnc(NC(=O)c2ccoc2COc2ccccc2)s1
active: MDA-MB-435 melanoma -26.1%
inactive: T-47D breast 45.7% | BT-549 breast 51.2% | SW-620 colon 24% | MCF7 breast 24% | HCT-116 colon 30.6% | HCC-2998 colon 69% | KM12 colon 31.6%

CC(C)/C=C/CC[C@](C)(O)[C@H]1CC[C@]2(C)[C@@H]1CC[C@@H]1[C@@]3(C)C/C(=C/c4cccc(C(F)(F)F)c4)C(=O)C(C)(C)[C@@H]3CC[C@]12C
inactive: T-47D breast 73.8% | BT-549 breast 95.9% | MDA-MB-435 melanoma 99.3% | SW-620 colon 93.3% | MCF7 breast 82% | HCT-116 colon 76% | HCC-2998 colon 104% | KM12 colon 99.8%

Cc1cc(N(CCNc2ccnc3cc(Cl)ccc23)Cc2ccco2)nc(Cl)n1
active: T-47D breast -69.1% | BT-549 breast -78% | SW-620 colon -35.6% | MCF7 breast -29.7% | HCT-116 colon -96.8%
inactive: MDA-MB-435 melanoma 30.1% | HCC-2998 colon 62.2% | KM12 colon 26.5%

O=C(CCCCCn1c2ccccc2c2c3c(c4c5ccccc5[nH]c4c21)C(=O)N(O)C3=O)N1CCOCC1
inactive: T-47D breast 23.6% | BT-549 breast 60.3% | MDA-MB-435 melanoma 54.9% | SW-620 colon 56.4% | MCF7 breast 15.7% | HCT-116 colon 24.3% | HCC-2998 colon 18.8% | KM12 colon 47.6%

COc1cc(-c2cc(-c3nc4cc(Cl)c(Cl)cc4[nH]3)[nH]n2)cc(OC)c1OC
active: T-47D breast -10.8%
inactive: BT-549 breast 35.3% | MDA-MB-435 melanoma 66.1% | SW-620 colon 82.7% | MCF7 breast 47.6% | HCT-116 colon 52.6% | HCC-2998 colon 92.3% | KM12 colon 51.5%
